From PubChem BioAssay (Tox21) come the findings set out here.

Assay [1] can be described thus: qHTS assay to identify small molecule agonists of H2AX (AID 1224845; active = well fitted activation curve with a large enough effect in the signal ratio in the repeat runs, not every such curve was filed as active; the % refers to the signal ratio). In short, it runs like this:
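Phospho-H2AX Ser139 measured by HTRF (ex 320 nm; em 665 and 620 nm) after 24 hr antibody incubation. Compounds, 15 concentrations, 0.76% DMSO, were applied to CHO-K1 cells for 3hr at 37C before lysis.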
(Quantitative high-throughput screening tests each substance at several concentrations.)

Assay [2] can be described thus: qHTS assay to identify small molecule agonists of the hypoxia (HIF-1) signaling pathway (AID 1224846; active = well fitted activation curve with a large enough effect in the signal ratio in the repeat runs, not every such curve was filed as active; the % refers to the signal ratio). In short, it runs like this:
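Cell line: CellSensor HRE-bla ME-180; 2,000 cells/well; 0.5% dialyzed FBS; 5 h preincubation; DMSO compound pin transfer; 17 h, 37C, 5% CO2; CCF4-AM added; bla FRET signal scored for activation.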

Assay [3] in a line: qHTS assay to identify small molecule agonists of H2AX - cell viability counter screen (AID 1224847; calls by dose curve; also: nearly all actives have a fitted effect of over 30% in size; also: potency is read from the fitted curve at half-maximal effect). In short, it runs like this:
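Read-out: CellTiter-Glo luminescence, 30 min RT. Cells: wild-type CHO-K1, 1000/well, 10% FBS, plated overnight at 37C. Treatment: 15 concentrations, 3 hr, 37C, 0.76% DMSO.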

Assay [4] in a line: qHTS assay to identify small molecule agonists of the estrogen related receptor (ERR) signaling pathway from Tox21 library (AID 1224849; calls by dose curve; also: nearly all actives have a fitted effect of over 15% in size). The conditions noted are these: ERR reporter cell line, ONE-Glo luciferase, 18 h; at 92.4 µM (top of the series) unless noted. In short, it runs like this: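 ERR cells, 6 h pre-incubation 37 C/5% CO2; cpd in DMSO pinned; 18 h 37 C; ONE-Glo added, 30 min RT; luminescence read. Agonist mode, qHTS.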

Assay [5] can be described thus: qHTS RealTime-Glo MT Cell Viability Assay in HepG2 cells - 24 hour (AID 1224867). Also: nearly all actives have a fitted effect of over 50% in size. In short, it runs like this: (§1)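 Compound treatment began 5 h after plating HepG2 cells (600/well) with NanoLuc luciferase and prosubstrate. Plates stayed at 37 C for 40 h; luminescence was captured at six time points, 0 h through 40 h.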
Assay [6] in a line: A CellTox Green Cytotoxicity Assay to monitor cytotoxicity in HEK293 cells - 0 hour (AID 1224869). Also: nearly all actives have a fitted effect of over 50% in size. In short, it runs like this: (§2)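 Nonlytic real-time cytotoxicity: HEK293 + CellTox Green reagent plated, 5 h preincubation, pintool compound addition (23 nL in DMSO), 37 C for 40 h, fluorescence measured at successive time points.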
Assay [7] can be described thus: qHTS RealTime-Glo MT Cell Viability Assay in HepG2 cells - 40 hour (AID 1224870). Also: nearly all actives have a fitted effect of over 50% in size. In short, it runs like this: (§3)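 Real-time viability: cells seeded at 600 per well together with NanoLuc and cell-permeant prosubstrate, compounds added after 5 h incubation. Luminescence tracked at 0, 8, 16, 24, 32 and 40 h of exposure.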
The nature of assay [8]: A CellTox Green Cytotoxicity Assay to monitor cytotoxicity in HEK293 cells - 40 hour (AID 1224871). Also: nearly all actives have a fitted effect of over 45% in size. Also: potency is read from the fitted curve at half-maximal effect. In short, it runs like this: as §2
A short description of assay [9]: qHTS RealTime-Glo MT Cell Viability Assay in HEK293 cells - 16 hour (AID 1224872). Also: nearly all actives have a fitted effect of over 50% in size. Also: potency is read from the fitted curve at half-maximal effect. In short, it runs like this: (§4)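 Quantitative high-throughput screen of the Tox21 10K library in HEK293: cells and RealTime-Glo reagents plated together, compound added at 5 h, luminescence monitored through 40 h at 37 C.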
Assay [10] in a line: qHTS RealTime-Glo MT Cell Viability Assay in HepG2 cells - 8 hour (AID 1224873). Also: nearly all actives have a fitted effect of over 55% in size. Also: potency is read from the fitted curve at half-maximal effect. In short, it runs like this: as §3
Assay [11] can be described thus: A CellTox Green Cytotoxicity Assay to monitor cytotoxicity in HEK293 cells - 24 hour (AID 1224875). Also: nearly all actives have a fitted effect of over 45% in size. Also: potency is read from the fitted curve at half-maximal effect. In short, it runs like this:
as §2

Assay [12] can be described thus: A CellTox Green Cytotoxicity Assay to monitor cytotoxicity in HepG2 cells - 16 hour (AID 1224876). Also: nearly all actives have a fitted effect of over 45% in size. Also: potency is read from the fitted curve at half-maximal effect. In short, it runs like this: (§5)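 Read-out is fluorescence of a cyanine dye excluded from live cells that stains DNA of dead HepG2 cells, with signal proportional to cytotoxicity. Plates were read at 0, 8, 16, 24, 32 and 40 h after compound addition.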
A short description of assay [13]: qHTS RealTime-Glo MT Cell Viability Assay in HepG2 cells - 32 hour (AID 1224877). Also: nearly all actives have a fitted effect of over 55% in size. In short, it runs like this: as §1
Assay [14] in a line: A CellTox Green Cytotoxicity Assay to monitor cytotoxicity in HepG2 cells - 24 hour (AID 1224878). Also: nearly all actives have a fitted effect of over 45% in size. Also: potency is read from the fitted curve at half-maximal effect. In short, it runs like this: as §5
A short description of assay [15]: A CellTox Green Cytotoxicity Assay to monitor cytotoxicity in HepG2 cells - 40 hour (AID 1224879). Also: nearly all actives have a fitted effect of over 40% in size. Also: potency is read from the fitted curve at half-maximal effect. In short, it runs like this: as §5
A short description of assay [16]: qHTS RealTime-Glo MT Cell Viability Assay in HEK293 cells - 0 hour (AID 1224880). Also: nearly all actives have a fitted effect of over 45% in size. Also: potency is read from the fitted curve at half-maximal effect. In short, it runs like this:
(§6)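 Cells were seeded together with NanoLuc luciferase and a prosubstrate that viable cells reduce to a luciferase substrate. After a 5 h incubation at 37 C/5% CO2, compounds were added and luminescence was measured repeatedly during 40 h of treatment.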

Assay [17] can be described thus: qHTS assay to identify small molecule agonists of the hypoxia (HIF-1) signaling pathway - cell viability counter screen (AID 1224844; calls by dose curve; also: nearly all actives have a fitted effect of over 50% in size; also: potency is read from the fitted curve at half-maximal effect). In short, it runs like this: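 ME-180 HRE-bla cells, 2,000/well, 0.5% dialyzed FBS; 5 hr settle, 17 hr compound at 37C/5% CO2; CCF4-AM reporter read first, then CellTiter-Glo luminescence after 30 min RT.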
Assay [18] in a line: qHTS RealTime-Glo MT Cell Viability Assay in HEK293 cells - 32 hour (AID 1224868). Also: nearly all actives have a fitted effect of over 50% in size. Also: potency is read from the fitted curve at half-maximal effect. In short, it runs like this: as §4
Assay [19] is described as follows: qHTS RealTime-Glo MT Cell Viability Assay in HEK293 cells - 40 hour (AID 1224874). Also: nearly all actives have a fitted effect of over 50% in size. Also: potency is read from the fitted curve at half-maximal effect. The conditions noted are these: RealTime-Glo luminescence; max response: hits give low values. In short, it runs like this:
as §6

The nature of assay [20]: qHTS assay to identify small molecule antagonists of the estrogen related receptor (ERR) signaling pathway from Tox21 library (AID 1224848). Also: nearly all actives have a fitted effect of over 50% in size. Also: potency is read from the fitted curve at half-maximal effect. In short, it runs like this: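 Reading was by luminescence 30 min after ONE-Glo addition. Before that, ERR cells at 2,000 per well had rested 6 h at 37 C/5% CO2 and then received pin-tooled compounds in DMSO for 18 h at 37 C.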

Several values for one entry are separate records, joined by “and”; a condition that tells them apart may be missing. Equal entries are not always repeated. Values without a mark were called inactive. Records with an inconclusive call do not appear. Activity calls are given as the source filed them. Unless noted, calls follow the shape of the dose curve; as a rule, active = well fitted curve in the direction sought with a large enough effect in the repeat runs; inconclusive = weak or mixed curves; inactive = no such curve, though single readings can be large; an effect the other way counts as inactive or inconclusive.
% is scaled to controls: 0 for no effect and ±100 for the full control effect.

Consider `Cc1ccccc1OP(=O)(Oc1ccccc1C)Oc1ccccc1C`, for which the Potency entry in assay [1], in assay [2], in assay [5], in assay [6], in [7] and in [8] was “inactive” in each case. In addition, the Potency entry in [9], in assay [10], in [11], in assay [12], in assay [13] and in assay [14] was “inactive” in each case. Also, the Potency result in assay [15] and in assay [16] was “inactive” each time. For the same compound, the Potency in [3] was 90.1 µM (active). The activity change, positive = activation in assay [4] was -4.53%.
As for `Clc1ccc(C(Cl)(Cl)Cl)cc1Cl`, the Potency in [17] is 24 µM (active); in assay [18], 33.9 µM (active); in assay [8], 33.9 µM (active); in assay [9], 33.9 µM (active); in assay [19] it was 33.9 µM (active); in assay [11], 33.9 µM (active). For the same compound, the Potency in assay [12], in assay [14] and in assay [15] was 47.9 µM (active) throughout. The Potency result in assay [3], in assay [6] and in assay [16] was “inactive” each time.
With `O=P(Cl)(Cl)Cl`, the Potency result in assay [1], in [2], in assay [3], in [5], in assay [18] and in [6] was “inactive” each time. Further, the Potency result in [8], in [10], in [11], in assay [12], in [13] and in [14] was “inactive” throughout. In addition, the Potency result in assay [15] and in [16] was “inactive” in each case. Besides, in assay [19], the max response was 0.904%.
Consider `O=C1C(Cl)=C(Cl)C(=O)C(Cl)=C1Cl`, for which the Potency is 54.8 µM (active) and 38.9 µM (active) in [17]; 24.3 µM (active) in assay [20]; 24.5 µM (active) and 19.5 µM (active) in assay [18]; 17.3 µM (active) and 19.5 µM (active) in [8]; 27.4 µM (active) in [9]; 43.5 µM (active) and 21.9 µM (active) in assay [10]. Moreover, the Potency in [11] was 21.8 µM (active) and 24.5 µM (active); in [12] it was 48.8 µM (active) and 19.5 µM (active); in [14] it was 24.5 µM (active) and 17.4 µM (active); in assay [15] it was 21.8 µM (active) and 17.4 µM (active); in assay [16], 3.08 µM (active) and 9.77 µM (active). Besides, the Potency result in assay [3] and in assay [6] was “inactive” each time. For the same compound, in assay [4], the activity change, positive = activation was -23.7% and -49%.
With `O=NN(CCO)CCO`, the Potency entry in assay [1], in assay [2], in assay [3], in assay [20], in assay [5] and in [18] was “inactive” in each case. Further, the Potency entry in assay [6], in assay [7], in assay [8], in [9], in assay [10] and in [11] was “inactive” throughout. The Potency result in [12], in assay [13], in assay [14], in assay [15] and in assay [16] was “inactive” throughout. Besides, the activity change, positive = activation in [4] was 1.69%.
On to `CN1C(=O)[C@@H](NC(=O)c2cc3ccccc3[nH]2)N=C(c2ccccc2)c2ccccc21`, for which the Potency result in [17], in assay [3], in [18], in assay [6], in assay [7] and in [8] was “inactive” each time. Further, the Potency entry in assay [9], in assay [11], in assay [12], in assay [13], in assay [14] and in assay [15] was “inactive” throughout. In [16], the Potency entry was “inactive”. The activity change, positive = activation in assay [4] was -21.2% [at 42.5 µM].
Regarding `CN1CCc2cc(Cl)c(O)cc2[C@H]2c3ccccc3CC[C@@H]21`, the Potency entry in assay [1], in [2], in [3], in [20], in [5] and in assay [6] was “inactive” in each case. Moreover, the Potency entry in assay [7], in assay [8], in assay [10], in assay [11], in assay [12] and in assay [13] was “inactive” throughout. In addition, the Potency entry in [14], in assay [15] and in [16] was “inactive” each time. For the same compound, in assay [4], the activity change, positive = activation is 0.522% [at 42.5 µM].
